From PubChem BioAssay (NCI)
About 79,000 compounds went through this panel and 15% of them were active in at least one assay; those are over-represented in the sample as a whole. Cut-off read from the data, not from the text of the source: active = growth inhibition above about 70%; inactive = the rest. Where a SMILES comes first, the peptide text is derived from it. The star is where a group is joined. Cbz = O=C(OCc1ccccc1)*

What was measured:
[1] = NCI Yeast Anticancer Drug Screen. Data for the rad50 strain (AID 155);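 note: 0% = growth of vehicle-only cultures of the same strain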; conditions: S. cerevisiae rad50 strain growth inhibition; at 50.0 µM; active compounds read high
Outline: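 Readout: growth inhibition relative to vehicle-treated cultures. Compound exposure was carried out in a genetically defined yeast strain deficient in DNA damage repair.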

[2] = NCI Yeast Anticancer Drug Screen. Data for the mec2-1 strain (AID 157); conditions: S. cerevisiae mec2-1 strain, at 50.0 µM, active compounds read high
Outline: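 Each compound was tested on mec2-1 yeast, a strain altered in DNA damage repair or cell cycle control. Growth inhibition is reported relative to vehicle.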

[3] = NCI Yeast Anticancer Drug Screen. Data for the sgs1 mgt1 strain (AID 161);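 note: 0% = growth of cultures given vehicle only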; conditions: S. cerevisiae sgs1 mgt1 strain, at 50.0 µM, active compounds read high
Outline: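 Read-out: growth inhibition vs vehicle controls. Cells: mutant yeast strain deficient in DNA damage repair.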

[4] = NCI Yeast Anticancer Drug Screen. Data for the cln2 rad14 strain (AID 165);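 note: 0% = growth equal to vehicle treated cultures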; conditions: S. cerevisiae cln2 rad14 strain, at 50.0 µM, active compounds read high
Outline: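 Test compounds were added to cln2 rad14 yeast cultures; inhibition of growth was then determined by comparison with vehicle treatment.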

[5] = NCI Yeast Anticancer Drug Screen. Data for the bub3 strain (AID 167); conditions: S. cerevisiae bub3 mutant strain, at 50.0 µM, active compounds read high
Outline: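 Readout: yeast growth inhibition, expressed relative to vehicle-only wells. The test organism is a mutant strain from a panel with lesions in DNA repair or checkpoint genes.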

[6] = NCI Yeast Anticancer Drug Screen. Data for the mlh1 rad18 strain (AID 175); conditions: S. cerevisiae mlh1 rad18 strain growth inhibition; at 50.0 µM; active compounds read high
Outline: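 Inhibition values reflect reduced growth of mutant yeast versus vehicle-treated controls following compound exposure; the mutations affect DNA damage repair.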

Measured: growth inhibition

NC(=O)c1ccccc1NC(=O)C(=O)Cc1nc2ccccc2[nH]c1=O
inactive: [1] -2.55% | [2] -1.55% | [3] 11.7% | [4] 12.7% | [5] 1.25% | [6] 6.15%

O=C(Cl)CNS(=O)(=O)c1ccccc1
inactive: [1] 5.45% | [2] 5.1% | [3] 1% | [4] 15.8% | [5] 6.4% | [6] 1.45%

N#Cc1nc(-c2ccccc2C(=O)O)oc1N
inactive: [1] -0.5% | [2] 9.8% | [3] -16.1% | [4] 5.7% | [5] -7.15% | [6] -62%

CCOC(=O)C[C@@]1(C)C(=O)O[C@H](c2ccccc2)N1C(=O)c1ccccc1
inactive: [1] 13.2% | [2] 6.4% | [3] 14.2% | [4] 29.9% | [5] 11.8% | [6] 15.1%

Cc1cc(Cl)ccc1NC(=O)C1C(=O)N(c2ccc(Cl)cc2C)C(=O)/C1=N\NC(N)=S (stereo not given)
inactive: [1] -16.6% | [2] -6.6% | [3] -22.5% | [4] -0.25% | [5] -2.5% | [6] -27.1%

COc1ccc(C2c3cc4c(cc3OC(C)(OC)C2C)OCO4)cc1 (stereo not given)
inactive: [1] -33.5% | [2] -6.8% | [3] -3.25% | [4] -14.8% | [5] 19.8% | [6] 14.7%

O=C(CC1(O)C(=O)Nc2ccc(Br)cc21)c1ccc(Cl)cc1Cl (stereo not given)
inactive: [1] 44.9% | [2] 36.7% | [3] 69% | [4] 37% | [5] 48.2% | [6] 33.9%

COC(=O)C(N)Cc1ccc(OCc2ccccc2)cc1 (stereo not given)
inactive: [1] -0.8% | [2] 5.2% | [3] -2.25% | [4] -4.25% | [5] 24.4% | [6] -5.35%

CC(=O)OCC(OC(C)=O)C(OC1OC(COC(C)=O)C(OC(C)=O)C(OC(C)=O)C1OC(C)=O)C(OC(C)=O)c1cnn(-c2ccccc2)n1 (stereo not given)
inactive: [1] -10.7% | [2] -0.1% | [3] -8.15% | [4] -19.4% | [5] -2.65% | [6] -5.75%

O=C1CSC(=S)N1
inactive: [1] -8.05% | [2] -7.9% | [3] 13.3% | [4] 10.8% | [5] -7.15% | [6] 20.9%

C/C(CCn1[nH]c(=O)ccc1=O)=N\N=C(N)N
inactive: [1] -13.2% | [2] -13.1% | [3] -0.65% | [4] -4.85% | [5] -1.4% | [6] 1.7%

COC(=O)C1CCC(C)(C(=O)OC)C1(C)C (stereo not given)
inactive: [1] 0% | [2] -15.2% | [3] -11.9% | [4] -1.3% | [5] -12.4% | [6] -3.75%

CC(O)C(NC(=O)C(Cc1ccc(O)cc1)NC(=O)OCc1ccccc1)C(=O)O (stereo not drawn) (Cbz-Tyr-Thr-OH; configuration not given here)
inactive: [1] -9.65% | [2] -4.25% | [3] -2.05% | [4] -35.8% | [5] -4.85% | [6] -0.7%

CCOC(=O)C(=O)C(/C(=N/N(C)C)C(=O)Nc1ccc(C)cc1C)c1nc2ccccc2[nH]c1=O (stereo not given)
inactive: [1] -21.7% | [2] -22.1% | [3] 3.8% | [4] 11.7% | [5] 1% | [6] 12.5%

CC(=O)/C=c1\[nH]/c(=C\C=C\c2ccccc2)c(=O)n1/C=C1\C(=O)Oc2ccccc2C1=O
inactive: [1] -39.4% | [2] 7.1% | [3] 4.6% | [4] 24.6% | [5] -18.1% | [6] -46%

Cc1ccc(C(C)(CCC(=O)O)c2ccc(C)o2)o1
inactive: [1] 36.2% | [2] 12.2% | [3] 7.35% | [4] 45.2% | [5] 8.5% | [6] 25.4%

COc1ccccc1C1(CBr)OCCO1
inactive: [1] -6.15% | [2] -7.7% | [3] 6.55% | [4] -5.4% | [5] -3.85% | [6] 9.4%

CC1NC(C)c2ccc3ccccc3c2O1 (stereo not given)
inactive: [1] -4.85% | [2] -12.7% | [3] -25.1% | [4] -9.35% | [5] -11.2% | [6] -6.15%

COc1ccc2nccc(Cl)c2c1
inactive: [1] 12.2% | [2] 12.3% | [3] 1.6% | [4] -6.55% | [5] 15.2% | [6] 6.45%

COc1ccc(OC)c2c(Nc3ccc(S(=O)(=O)O)c4cc(S(=O)(=O)O)cc(S(=O)(=O)O)c34)cc(C)nc12
inactive: [1] 2.5% | [2] -6.4% | [3] 9.25% | [4] 3.1% | [5] 6.8% | [6] 10.9%
